According to PubChem BioAssay (NCATS):
Records with an inconclusive call do not appear. A number with no mark means an inactive call. The source made the active and inactive calls. The call rests on the fitted dose curve; in most records, active means well fitted inhibition curve with a large enough effect; inconclusive means small, poorly fitted or top-dose-only effect; inactive means flat fitted curve, though single readings scatter.

The molecules below were run on PC26 (assay: qHTS profiling for inhibitors of Plasmodium falciparum proliferation (AID 504749; further: nearly all actives have a fitted effect of over 60% in size;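 on activity, negative = inhibition: 0% = DMSO vehicle and full inhibition = artemisinin control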)). Details: P. falciparum in erythrocytes, SYBR Green DNA, 72 h; series mostly up to 28.7 µM; activity, negative = inhibition: at the top concentration.
How it was run: (§1)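 Fluorescence of SYBR Green-bound parasite DNA, read at 485/535 nm, served as the growth measure. Infected erythrocytes were cultured with compound 72 h; artemisinin (0.29 uM) and DMSO wells defined the normalization range.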
Potency means the concentration at half of the fitted maximal effect.

Row | Compound | activity, negative = inhibition | Potency
1 | C[C@H](N)Cc1ccccc1 | 1.86% | –
2 | C[C@]12C=CC(=O)C=C1CC[C@@H]1C2CC[C@]2(C)OC(=O)CCC12 (some centres not stated) | -0.339% | –
3 | OCC(O)[C@H]1O[C@@H]2O[C@H](C(Cl)(Cl)Cl)O[C@@H]2[C@H]1O (some centres not stated) | 8.03% | –
4 | CC1(C)[C@@H](C=C(Cl)Cl)[C@@H]1C(=O)OCc1c(F)c(F)cc(F)c1F | 3.48% | –
5 | CC1(C)S[C@@H]2[C@H](N)C(=O)N2C1C(=O)O (some centres not stated) | 9.28% [at 12.8 µM] | –
6 | C=C1Nc2ccccc2C(=O)N1c1ccccc1C | -18.3% | –
7 | O=[N+]([O-])OC1CO[C@H]2C(O[N+](=O)[O-])COC12 (some centres not stated) | 4.53% | –
8 | CCOC(=O)/C=C(C)/C=C/CC(C)CCCC(C)C (configuration not stated) | -2.07% | –
9 | CN1C2CCC1C(C(=O)O)C(OC(=O)c1ccccc1)C2 (configuration not stated) | 10.8% | –
10 | C[C@@H]1CC[C@H]2[C@@H](C)C(=O)O[C@@H]3OC4(C)CC[C@@H]1C32OO4 (some centres not stated) | – | 7.6 nM (active)
11 | Cc1ccc2c(c1)[C@@H]1CN(C)CC[C@H]1N2 | -3.2% | –
12 | Nc1nc(O)c(-c2ccccc2)o1 | 4.35% | –
13 | C=CC[N+]1(C)CCC23c4c5ccc(O)c4O[C@H]2C(=O)CC[C@@]3(O)C1C5 (some centres not stated) | -0.249% | –
14 | OC[C@@H](O)[C@H]1O[C@@H]2OC(C(Cl)(Cl)Cl)O[C@H]2[C@H]1O (some centres not stated) | -13.4% | –
15 | CCCCCCC(=O)O[C@H]1CC[C@H]2[C@@H]3CCC4CC(=O)C=C(C)[C@]4(C)[C@H]3CC[C@]12C (some centres not stated) | 1.39% | –
16 | CCCN1CCCC2Cc3nc(N)ncc3CC21 (configuration not stated) | 0.723% | –
17 | COc1ccc2c3c1O[C@H]1[C@@H](O)C=C[C@H]4C(C2)NCCC341 (some centres not stated) | -14.2% | –
18 | CCCCCC(O)C1C(=O)OC(C)C(O)\C=C/C=C\C=C/C=C\C=C(\C)C(O)C(O)C(O)CC(O)CC(O)CC(O)CC(O)CC1O (configuration not stated) | 20.6% | –
19 | CCCCCc1cc(O)c2c(c1)OC(C)(C)C1CC=C(C)CC21 (configuration not stated) | – | 1900 nM (active)

What follows are molecules tested on PC49 in the same assay as above. Details: P. falciparum in erythrocytes, SYBR Green DNA, 72 h; series mostly up to 28.7 µM; activity, negative = inhibition: at the top concentration.
How it was run: as §1

Row | Compound | activity, negative = inhibition | Potency
20 | C[C@H](N)Cc1ccccc1 | 3.56% | –
21 | C[C@]12C=CC(=O)C=C1CC[C@@H]1C2CC[C@]2(C)OC(=O)CCC12 (some centres not stated) | 5.55% | –
22 | OCC(O)[C@H]1O[C@@H]2O[C@H](C(Cl)(Cl)Cl)O[C@@H]2[C@H]1O (some centres not stated) | 4.62% | –
23 | CC1(C)[C@@H](C=C(Cl)Cl)[C@@H]1C(=O)OCc1c(F)c(F)cc(F)c1F | -2.99% | –
24 | CC1(C)S[C@@H]2[C@H](N)C(=O)N2C1C(=O)O (some centres not stated) | 6.61% [at 12.8 µM] | –
25 | C=C1Nc2ccccc2C(=O)N1c1ccccc1C | 1.5% | –
26 | CC1OC(O[C@H]2C[C@@H](O)[C@]3(CO)[C@@H]4C(CC[C@]3(O)C2)[C@@]2(O)CC[C@H](C3=CC(=O)OC3)[C@@]2(C)C[C@H]4O)C(O)C(O)C1O (some centres not stated) | 6.35% | –
27 | O=[N+]([O-])OC1CO[C@H]2C(O[N+](=O)[O-])COC12 (some centres not stated) | 17.6% | –
28 | CCOC(=O)/C=C(C)/C=C/CC(C)CCCC(C)C (configuration not stated) | -0.318% | –
29 | [S]=[Sb][S][Sb]=[S] | 14.5% | –
30 | CN1C2CCC1C(C(=O)O)C(OC(=O)c1ccccc1)C2 (configuration not stated) | 0.197% | –
31 | Cc1ccc2c(c1)[C@@H]1CN(C)CC[C@H]1N2 | 8.66% | –
32 | Nc1nc(O)c(-c2ccccc2)o1 | 3.19% | –
33 | C=CC[N+]1(C)CCC23c4c5ccc(O)c4O[C@H]2C(=O)CC[C@@]3(O)C1C5 (some centres not stated) | -1.19% | –
34 | OC[C@@H](O)[C@H]1O[C@@H]2OC(C(Cl)(Cl)Cl)O[C@H]2[C@H]1O (some centres not stated) | 10.1% | –
35 | CCCCCCC(=O)O[C@H]1CC[C@H]2[C@@H]3CCC4CC(=O)C=C(C)[C@]4(C)[C@H]3CC[C@]12C (some centres not stated) | 4.1% | –
36 | Cc1cc(C)cc(C(=O)OC2CC3CCC(C2)N3C)c1 (configuration not stated) | -23.5% | –
37 | CCCN1CCCC2Cc3nc(N)ncc3CC21 (configuration not stated) | 1.12% | –
38 | COc1ccc2c3c1O[C@H]1[C@@H](O)C=C[C@H]4C(C2)NCCC341 (some centres not stated) | -2.29% | –
39 | CCCCCC(O)C1C(=O)OC(C)C(O)\C=C/C=C\C=C/C=C\C=C(\C)C(O)C(O)C(O)CC(O)CC(O)CC(O)CC(O)CC1O (configuration not stated) | 7.13% | –
40 | CCCCCc1cc(O)c2c(c1)OC(C)(C)C1CC=C(C)CC21 (configuration not stated) | – | 4470 nM (active)

Each molecule was assayed on SC27B in the same assay as above. Details: P. falciparum in erythrocytes, SYBR Green DNA, 72 h; series mostly up to 28.7 µM; activity, negative = inhibition: at the top concentration.
How it was run: as §1

Row | Compound | activity, negative = inhibition | Potency
41 | C[C@H](N)Cc1ccccc1 | 2.1% | –
42 | C[C@]12C=CC(=O)C=C1CC[C@@H]1C2CC[C@]2(C)OC(=O)CCC12 (some centres not stated) | 1.98% | –
43 | OCC(O)[C@H]1O[C@@H]2O[C@H](C(Cl)(Cl)Cl)O[C@@H]2[C@H]1O (some centres not stated) | 9.74% | –
44 | CC1(C)[C@@H](C=C(Cl)Cl)[C@@H]1C(=O)OCc1c(F)c(F)cc(F)c1F | -1.81% | –
45 | CC1(C)S[C@@H]2[C@H](N)C(=O)N2C1C(=O)O (some centres not stated) | 1.44% [at 12.8 µM] | –
46 | C=C1Nc2ccccc2C(=O)N1c1ccccc1C | -0.426% | –
47 | CC1OC(O[C@H]2C[C@@H](O)[C@]3(CO)[C@@H]4C(CC[C@]3(O)C2)[C@@]2(O)CC[C@H](C3=CC(=O)OC3)[C@@]2(C)C[C@H]4O)C(O)C(O)C1O (some centres not stated) | -6.12% | –
48 | O=[N+]([O-])OC1CO[C@H]2C(O[N+](=O)[O-])COC12 (some centres not stated) | 4.16% | –
49 | CCOC(=O)/C=C(C)/C=C/CC(C)CCCC(C)C (configuration not stated) | 12.6% | –
50 | [S]=[Sb][S][Sb]=[S] | 9.53% | –
51 | CN1C2CCC1C(C(=O)O)C(OC(=O)c1ccccc1)C2 (configuration not stated) | 2.91% | –
52 | C[C@@H]1CC[C@H]2[C@@H](C)C(=O)O[C@@H]3OC4(C)CC[C@@H]1C32OO4 (some centres not stated) | – | 7.1 nM (active)
53 | Cc1ccc2c(c1)[C@@H]1CN(C)CC[C@H]1N2 | 11.7% | –
54 | Nc1nc(O)c(-c2ccccc2)o1 | -0.104% | –
55 | C=CC[N+]1(C)CCC23c4c5ccc(O)c4O[C@H]2C(=O)CC[C@@]3(O)C1C5 (some centres not stated) | 9.87% | –
56 | OC[C@@H](O)[C@H]1O[C@@H]2OC(C(Cl)(Cl)Cl)O[C@H]2[C@H]1O (some centres not stated) | 11.5% | –
57 | CCCCCCC(=O)O[C@H]1CC[C@H]2[C@@H]3CCC4CC(=O)C=C(C)[C@]4(C)[C@H]3CC[C@]12C (some centres not stated) | -2.76% | –
58 | Cc1cc(C)cc(C(=O)OC2CC3CCC(C2)N3C)c1 (configuration not stated) | -5.13% | –
59 | CCCN1CCCC2Cc3nc(N)ncc3CC21 (configuration not stated) | 13.8% | –
60 | COc1ccc2c3c1O[C@H]1[C@@H](O)C=C[C@H]4C(C2)NCCC341 (some centres not stated) | 7.18% | –
61 | CCCCCC(O)C1C(=O)OC(C)C(O)\C=C/C=C\C=C/C=C\C=C(\C)C(O)C(O)C(O)CC(O)CC(O)CC(O)CC(O)CC1O (configuration not stated) | 4.09% | –
62 | CCCCCc1cc(O)c2c(c1)OC(C)(C)C1CC=C(C)CC21 (configuration not stated) | – | 2000 nM (active)
